Source: PubChem BioAssay
Most compounds without a hit are left out; they make up all but 3.8% or so of the library.
ATXN2 expr inh: reduces ATXN2 reporter expression in HEK-293 cells; HEK-293 ATXN2-luciferase reporter, luminescence, 24 h; Potency, µM (doses to about 57 µM), for the others: at the top dose activity change, negative = inhibition, hits mostly inhibitors; 0.72% of 360,000 active; also: % is scaled to controls: 0 for no effect and ±100 for the full control effect; nearly all actives have a fitted effect of over 55% in size
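qHTS (up to 57 uM final) was run with 24 h compound exposure of reporter cells at 37 °C. Each well was multiplexed: SteadyGlo luminescence measured ATXN2-luciferase expression after a fluorogenic Gly-Phe-AFC viability readout (25 uM final).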
TGFb inhibitor: TGF-b pathway inhibition; 1.2% of 410,000 active; HepG2 CAGA-GFP TGF-b/SMAD3 reporter, GFP fluorescence, 18 h; TGF-beta stimulated, 500 pg/mL final; Potency, µM (titrated, usually from 46.1 µM), for the others: at the top dose activity, negative = inhibition, hits mostly inhibitors; AID 588855; also: % is scaled to controls: 0 for no effect and ±100 for the full control effect; nearly all actives have a fitted effect of over 65% in size
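HEPG2 CAGA-GFP, 1000 cells/well; 2 h settle, 37 C; cpd via pin tool; TGF-b 500 pg/mL final; 18 h, 37 C; GFP imaging ex488/em500-530; %Activity normalised to -TGF-b and +DMSO controls; CRC fit, curve class.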
HT1080 IDH1KD tx: toxicity to HT-1080 IDH1 knockdown cells (counter line) | HT-1080 IDH1 knockdown viability, ATP luminescence, 48 h | Potency, µM (series often up to 46.1 µM), for the others: at the highest dose activity, negative = toxicity, usual class: cytotoxic | 2% of 360,000 active | AID 686971;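 also: 0% = DMSO wells and -100% = cell-free medium wells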
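Using the IDH1-knockdown HT-1080 line run in the same batch and compound series as the NT line, viability after 48 h at 37 °C was determined by CellTiter-Glo luminescence and expressed as % activity.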
S2 tox: viability counter-screen for ATXN expression inhibitors. S2 cells (HEK-293 line with an ATXN2-luciferase reporter) viability, CellTiter-Fluor protease fluorescence, 24 h. Potency, µM (titrated, usually from 56.7 µM), actives largely listed as cytotoxic. 0.49% of 400,000 active. AID 651635; also: nearly all actives have a fitted effect of over 40% in size
HepG2 tox: HepG2 cytotoxicity, counter-screen for TGF-b inhibitors; 0.76% of 410,000 active; Potency, µM (highest dose often 46.1 µM), for inactives: at the top dose activity change, negative = cytotoxicity, hits mostly cytotoxic; HepG2 CAGA-GFP viability, ATP luminescence, 18 h
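HepG2 CAGA-GFP cells (1000/well, DMEM with 1% FBS) received compound, then TGF-beta at 500 pg/mL final, and were incubated 18 hours at 37 degrees C. Viability was read by CellTiter-Glo luminescence. Media-only wells were set as complete cell-killing and DMSO as no toxicity.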
HT1080-NT tox: kills 2HG-producing HT-1080-NT fibrosarcoma cells. 1.6% of 360,000 active. HT-1080-NT fibrosarcoma viability, CellTiter-Glo ATP luminescence, 48 h. Potency, µM (top dose mostly 46.1 µM), for the others: at the top dose activity, negative = less viability, most hits filed as cytotoxic;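 also: NT is the 2HG producing partner of a matched IDH1 knockdown line; 0% = DMSO-treated cells and -100% = media-only wells without cells; nearly all actives have a fitted effect of over 55% in size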
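Luminescent CellTiter-Glo readout after 48 hours of compound exposure at 37 degrees C defined viability of HT-1080-NT cells. Activity was normalized to DMSO wells and cell-free media wells; concentration-response curves were fitted and assigned curve classes.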
Numbers without * were called inactive; i = inactive; ? = inconclusive; nt = not tested or not shown; [ ] = another dose, or the depositor's remark. Calls follow the shape of the dose curve; as a rule, active = well fitted curve in the direction sought with a large enough effect; inconclusive = small, poorly fitted or top-dose-only effect, or another doubt; inactive = no such curve, though single readings can be large; an effect the other way counts as inactive or inconclusive. Potency is read from the fitted curve at half-maximal effect.

SMILES	ATXN2 expr inh	TGFb inhibitor	HT1080 IDH1KD tx	S2 tox	HepG2 tox	HT1080-NT tox
CC(=O)Nc1c(Br)cc2c(c1Br)C(=O)c1ccccc1-2	9%	1%	2%	?	2%	7%
CC(C)C(=O)NC(c1ccc(N(C)C)cc1)c1ccc2cccnc2c1O (stereo not drawn)	nt	?	nt	nt	6%	nt
COc1ccc(-c2n[nH]c(C)c2-c2ccc(Cl)cc2)c(O)c1	-36%	?	21µM*	i	-83%	21µM*
Nn1cnnc1N/N=C/c1ccc(Cl)c([N+](=O)[O-])c1	-18%	?	21µM*	i	11µM*	?
Cc1ccc(-n2c(-c3ccccc3)c[n+]3c2CCC3)cc1	-2%[11.3 µM]	-24%	5.8µM*	?	-14%	?
CCOC(=O)c1ccc(OC(=O)c2cn(-c3ccc(C)cc3)c(=O)c3ccccc23)cc1	nt	22%	nt	nt	-16%	nt
Cn1nc(Cc2cccc3ccccc23)c(C#N)c1N	1%	4%	nt	i	1%	nt
CCc1cnc2ccccc2c1/C=C/c1ccc(N(C)C)cc1	nt	?	nt	nt	-14%	nt
COc1ccc(Cn2c(O)c(/C=N/NC(=O)c3cccnc3)c3ccccc3c2=O)cc1	?	?	21µM*	nt	8%	?
O=c1c2ccccc2sn1-c1ccc(F)cc1	-12%	10µM*	-18%	?	-92%	?
CC1CCN(S(=O)(=O)c2ccc3nc(NCc4ccc(F)cc4)ccc3c2)CC1	0%	13µM*	nt	?	-20%	nt
Cn1c(=O)oc2cc(S(=O)(=O)NC3CCCc4ccccc43)ccc21 (stereo not drawn)	6%	-1%	-17%	i	-21%	-22%
O=C(Nc1ccc(Br)cc1)c1cc(-c2ccncc2)nc2ccccc12	-25%	?	8.2µM*	i	0%	6.5µM*
O=c1cc(-c2ccccc2[N+](=O)[O-])oc2ccccc12	-26%	-19%	12µM*	i	2%	?
Cc1ccc2nc3c(c(Nc4ccccc4)c2c1)CCC3	-35%	13µM*	?	i	-42%	?
CCCCOC(=O)c1c(C)oc2c1cc(NS(=O)(=O)c1cc(OC)ccc1OC)c1ccccc12	8%	?	nt	i	-9%	nt
OCc1ccccc1O[C@@H]1O[C@H](CO)[C@H](O)[C@H](O)[C@H]1O	-1%	nt	nt	nt	nt	nt
Oc1ccc(C[C@@H]2CNCCN2CCC23CC4CC(CC(C4)C2)C3)cc1	0%	?	23µM*	?	-108%	?
S=c1[nH]nc(-c2cc(-c3ccccc3)n[nH]2)n1/N=C/c1ccccc1	-12%	-16%	1%	i	-14%	17%
CCc1c(-c2ccccc2F)ncn1Cc1cccc(-c2ccccc2)c1	nt	nt	8.2µM*	nt	nt	16µM*
COC(C(=O)C(O)C(C)O)C1Cc2cc3cc(OC4CC(OC5CC(O)C(O)C(C)O5)C(O)C(C)O4)c(C)c(O)c3c(O)c2C(=O)C1OC1CC(OC2CC(OC3CC(C)(O)C(O)C(C)O3)C(O)C(C)O2)C(O)C(C)O1 (stereo not drawn)	nt	0.63µM*	nt	nt	23%	nt
Cc1ccc(NC2=NC3(CCCC3)N=C(N)N2)c(C)c1	-2%[11.3 µM]	8%	16µM*	i	-1%	18µM*
C#CCOCCOCCOCCNc1nc(N2CCOCC2)nc(N2CCN(C(=O)CCCCCCCCCCNC(=O)[C@@H](CCSC)n3cc(CCO)nn3)CC2)n1	-6%	-18%	1%	i	-12%	0%
CCOc1ccc(C(=O)CCC(=O)N2CCN(c3ccccc3O)CC2)cc1	-15%	-2%	-2%	i	2.5µM*	-1%
O=C(O)Cc1ccc2c(c1)C(=O)c1ccccc1CO2	11%	nt	nt	i	nt	nt
O=C(Nc1ccc(Cl)cc1)C1CCN(c2nc3ccccc3n3cccc23)CC1	nt	-3%	nt	nt	-27%	nt
